# HT1080 IDH1KD tx – toxicity to HT-1080 IDH1 knockdown cells (counter line) | HT-1080 IDH1 knockdown viability, ATP luminescence, 48 h | AID 686971 | actives 2% (n = 360,000) | Potency, µM (doses to about 46.1 µM), for the others: at the top dose activity, negative = toxicity, most hits filed as cytotoxic;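 further: 0% = DMSO wells and -100% = cell-free medium wells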
#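 Viability of IDH1-knockdown HT-1080 fibrosarcoma cells was assessed by CellTiter-Glo after 48 h at 37 °C with titrated compound; concentration-effect curves were classified by fit quality and response size.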
# HT1080NT lethal – kills 2HG-producing HT-1080-NT fibrosarcoma cells; HT-1080-NT fibrosarcoma viability, CellTiter-Glo ATP luminescence, 48 h; Potency, µM (doses to about 46.1 µM), for the others: at the highest dose activity, negative = less viability, actives largely listed as cytotoxic; actives 1.6% (n = 360,000);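 further: NT is the 2HG producing partner of a matched IDH1 knockdown line; 0% = DMSO-treated cells and -100% = media-only wells without cells; nearly all actives have a fitted effect of over 55% in size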
#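 Read-out is CellTiter-Glo luminescence after 10 minutes at room temperature, following 48 hours' compound treatment of HT-1080-NT cells (750 cells/well, RPMI, 5% FBS, 37 degrees C).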
# TDP1 cell noCPT – qHTS for Inhibitors of human tyrosyl-DNA phosphodiesterase 1 (TDP1): qHTS in cells in absence of CPT | DT40 Tdp1-/- hTDP1 cells, no CPT, ATP luminescence, 48 h | Potency, µM (series often up to 46.2 µM), for inactives: at the highest dose activity change, negative = growth inhibition, actives largely listed as inhibitors | actives 15% (n = 420,000) | AID 686978, 2013; further: nearly all actives have a fitted effect of over 55% in size
#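 Camptothecin absent (DMSO only). Human TDP1-complemented DT40 knockout cells, 400 cells/well, 37 °C for minimum 48 hr; ATP measured via CellTiter-Glo, 30 min dark incubation, luminescence.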
# TDP1 cell CPT – DT40-hTDP1 cell growth loss with CPT | chicken DT40 Tdp1-/-;hTDP1 cells + 20 nM CPT, ATP luminescence, 48 h | Potency, µM (series often up to 46.2 µM), for inactives: at the top dose activity change, negative = growth inhibition, most hits filed as inhibitors | actives 12% (n = 420,000) | AID 686979; further: nearly all actives have a fitted effect of over 55% in size
#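 Chicken DT40 Tdp1-/- cells stably complemented with human TDP1 were seeded at 400 cells/well in medium containing 20 nM camptothecin, exposed to pin-transferred compounds, and grown at 37 °C for at least 48 hr. Viability was read as ATP luminescence.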
# KB-V1 MDR tox – KB-V1 MDR subline cytotoxicity | Potency, µM (top dose mostly 46.1 µM), most hits filed as cytotoxic | actives 3.4% (n = 400,000) | KB-V1 MDR cells viability, CellTiter-Glo, 72 h; further: nearly all actives have a fitted effect of over 60% in size
#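 Cells of the MDR subline KB-V1 are plated, dosed with compound at multiple concentrations, and incubated 72 h at 37 degrees C; CellTiter-Glo is then added and luminescence read after 10 min.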
# KB-3-1 cytotox – kills parental KB-3-1 adenocarcinoma cells | Potency, µM (top dose mostly 46.1 µM), usual class: cytotoxic | AID 1347075 | actives 1.4% (n = 400,000) | KB-3-1 viability, CellTiter-Glo ATP luminescence, 72 h; further: nearly all actives have a fitted effect of over 60% in size
#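 Luminescent ATP read-out (CellTiter-Glo) measures survival of drug-naive KB-3-1 cells after 72 h compound exposure at 37 °C. Titration series was screened from lowest to highest concentration, with DMSO vehicle plates as background controls.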
# * = called active by the depositor; i = inactive; ? = inconclusive; . = not tested or not shown; [ ] = remark or other dose. This is a sample that favours compounds with a hit; in the whole collection about 19% have one here. The call rests on the fitted dose curve; in most records, active means well fitted curve in the direction sought with a large enough effect; inconclusive means small, poorly fitted or top-dose-only effect, or another doubt; inactive means no such curve, though single readings can be large; an effect the other way counts as inactive or inconclusive. Unless noted, on the % scale 0 is the no-effect control and ±100 the full control effect; potency means the concentration at half of the fitted maximal effect.
SMILES,HT1080 IDH1KD tx,HT1080NT lethal,TDP1 cell noCPT,TDP1 cell CPT,KB-V1 MDR tox,KB-3-1 cytotox
Cc1cccc(N2C(=O)C(Oc3ccc(Cl)cc3Cl)C2C(=O)O)c1C (stereo not given),14%,12%,?,?,i,i
O=C(Nc1c(Cl)cc(Cl)cc1-c1nc2ccccc2s1)c1ccc(Br)o1,-16%,-6%,?,?,i,?
CCN1/C(=C/c2ccc3ccccc3[n+]2CC)C=Cc2ccccc21,8.2µM*,6.5µM*,1.5µM*,1.6µM*,?,0.82µM*
CCCCN1C(=N)N([C@@H](C)CN2CCC[C@H]2CN2C(N)=NC[C@@H]2Cc2ccccc2)C[C@H]1[C@H](C)CC,6%,?,?,?,i,i
CCN(CC)CCNC(=O)c1ccc(-c2nc(CN3CCc4ccccc43)c(C)o2)cc1,.,.,.,.,?,i
CCc1cccc(C)c1Nc1c(-c2ccc(N(C)C)cc2)nc2cnccn12,.,.,23µM*,?,?,?
CCN(C(=O)c1cc2c(Cl)nc3ccccc3c2s1)c1cccc(Cl)c1,.,.,?,-6%,i,i
COCC1CCCN(Cc2ccc3c(c2)CN(C(=O)c2cn4ccc(C)cc4n2)CCO3)C1 (stereo not given),.,.,-17%,-11%[9.04 µM],.,.
COc1ccc(CCNC(=O)C2CCN(C(=O)c3ccc([N+](=O)[O-])cc3)CC2)cc1,12%,13%,-4%,-11%,i,i
Clc1ccccc1Nc1nc(NCc2ccccc2)nc2ccsc12,7%,-4%,9.2µM*,9.2µM*,i,i
CN1C(=O)Cc2cc(S(=O)(=O)Nc3ccc(Cl)cc3)ccc21,-11%,-8%,-24%,-14%,i,i
Cc1cccc(NC(=O)CN2CCN(CC(=O)NCc3ccc(Cl)cc3Cl)CC2)c1C,11%,-3%,?,23µM*,3.7µM*,i
O=C(Nc1cccc(Cl)c1)c1ccc2c(c1)CCN2S(=O)(=O)c1ccccc1,.,.,21µM*,13µM*,i,i
O=C(Nc1cc(Sc2nc3ccccc3s2)cc([N+](=O)[O-])c1)c1ccccc1F,-24%,-16%,?,21µM*,?,?
Cc1ccc(S(=O)(=O)N(OCc2ccccc2)C(C)C(=O)O)cc1 (stereo not given),14%,2%,7%,9%,i,i
COc1ccc(NC(=O)CN(C)C(=O)CNC(=O)c2cccs2)cc1,-2%,0%,4%,17%,i,i
O=C(Nc1c(-c2ccccc2)nc2ccccn12)c1ccc(Br)cc1,.,.,?,?,i,i
Cc1ccc(NC(=S)N(CCN(C)C)Cc2cc3cc(C)ccc3[nH]c2=O)cc1,-17%,-10%,?,?,23µM*,i
O=C1c2cccc3c(Cl)ccc(c23)C(=O)N1O,-16%,7.9µM*,5.8µM*,?,i,i
COc1ccccc1CNC(=O)CCCCn1c(=O)c2ccccc2n(Cc2c(C)cc(C)cc2C)c1=O,.,.,-1%,-16%,?,i
CCOc1ccccc1CNC(=O)c1cc2c(=O)n(Cc3ccccc3)ccc2nc1C,.,.,16µM*,18µM*,i,i
O=S(=O)(c1ccc2ccccc2c1)N1CCN=C1SCc1cccnc1,5%,0%,?,23µM*,i,i

# Compound activity (PubChem BioAssay)
